This note sets out measurements from PubChem BioAssay AID488841 (Sanford-Burnham Center for Chemical Genomics, 2010).

In all, about 1,400 compounds went through this assay and about 380 (27%) were called active.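 The calls were made as follows: active = mean inhibition above 50% across duplicate retests at 10 µM; inactive = the rest.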 The list shows a part of the results.

The assay can be described thus: yeast NALP1 reporter signal suppression – S. cerevisiae, luminescence, single concentration, NALP1 inhibitor project, confirmation (AID 488841).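 Also: plate controls were DMSO in galactose medium for no effect and cells in plain SD medium for full effect.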 To be noted: S. cerevisiae NALP1/ASC/Caspase-1 reporter, beta-gal luminescence; at 10 µM; stronger effect = higher value.
As for `Cc1ccc(C(=O)/C=C/c2ccc3c(c2)OCO3)o1`, the inhibition was 23.9% (inactive).
Regarding `O=S(=O)(CC(CN1CCCCC1)N1CCCCC1)c1ccc2ccccc2c1` (configuration not stated), the inhibition was 39.3% (inactive).
On to `CCOC(=O)c1nn(-c2ccc(C)cc2)cc1C(=O)c1ccccc1`, for which the inhibition was 46.5% (inactive).
The result for `COc1cccc(C(=O)N2CCCC(c3nc(-c4cccs4)no3)C2)c1` (configuration not stated) reads 29.9% (inactive); that for `COc1ccc(/C=N\NC(=O)c2cc(OCC(F)(F)F)ccc2OCC(F)(F)F)cc1`, 25.5% (inactive); that for `Oc1c(Cl)cc(Cl)c2c1NCCC2`, 41.9% (inactive).
The result for `N/C(Cc1ccccc1)=N\OC(=O)c1cccc2ccccc12` reads 39.9% (inactive); that for `CN(C)c1ccc(N2C(=O)CC(Sc3ccccc3C(=O)O)C2=O)cc1` (configuration not stated), 24.6% (inactive).
The result for `O=CC1=C(c2ccccc2)Oc2ccccc2O1` reads 94.8% (active); that for `CCOc1nc(N2CCOCC2)nc(N2CCOCC2)n1`, 29.6% (inactive).
With `NC(=S)N/N=C/c1coc2c(ccc3ccccc32)c1=O`, the inhibition was 34.1% (inactive).
The figure for `CC1CCc2nc3sc4c(c3c(N)c2C1)CCCC4` (configuration not stated) is 56.2% (active).
The figure for `Cc1cccc(N=C2NC(=O)/C(=C\c3cccs3)S2)c1` is 44% (inactive); for `O=C1CC(c2cccc(Cl)c2)CC(O)=C1C=Nc1cccc(Cl)c1` (configuration not stated) it is 36.5% (inactive).
The figure for `O=C(Nc1ccc(-c2cn3ccccc3n2)cc1)c1ccco1` is 76.8% (active).
In the case of `COc1ccc(C)cc1NC(=O)c1ccc(OC(F)F)cc1`, the inhibition is 59.4% (active).
The result for `COC(=O)Cn1nc(-c2ccccc2)c2ccccc21` reads 99.7% (active); that for `COc1ccc(C(=O)O/N=C(\N)Cc2ccc(Cl)cc2Cl)cc1OC`, 40.5% (inactive); that for `CC(C)NC(=O)c1ccc(COCC(F)(F)F)cc1`, 41.5% (inactive).
Consider `COc1cc(C2SCC(=O)N2CCCN(C)C)cc(OC)c1OC` (configuration not stated), for which the inhibition was 17.5% (inactive).
As for `COc1ccc(NC(=S)N(C(C)C)C2CCN(C(C)C)CC2)cc1Cl`, the inhibition was 21.6% (inactive).
The figure for `CCOC(=O)c1ccc(N2C(=O)C=CC2=O)cc1` is 89% (active).
The figure for `COc1ccc(-c2nc(CCNC(=O)c3cccs3)cs2)cc1` is 41.9% (inactive); for `O=c1c2c(C(F)(F)F)cc(C(F)(F)F)nc2[nH]n1-c1ccccc1` it is 37.9% (inactive).
The result for `COc1ccc(S(=O)(=O)N(CC(=O)N2CCOCC2)Cc2ccccc2)cc1C` reads 22.4% (inactive); that for `O=C1S/C(=C\c2ccc(N3CCOCC3)o2)C(=O)N1c1ccccc1`, 45.5% (inactive).
Turning to `CCCCN(C)CCC(=O)Nc1ccc(Cl)cc1`, the inhibition is 28.4% (inactive).
The result for `Cc1cccc(N2Cc3ccccc3C2=NC(=O)c2ccc(Cl)nc2)c1` reads 26.5% (inactive); that for `O=C(NC(Nc1nc2ccc([N+](=O)[O-])cc2s1)(C(F)(F)F)C(F)(F)F)c1ccccc1Cl`, 99.5% (active); that for `O=C(/C=C/c1cccs1)c1cc(Br)ccc1OC(=O)N1CCOCC1`, 28.1% (inactive).
The result for `O=C(NC(N1CCOCC1)C(Cl)(Cl)Cl)c1ccc(Br)cc1` (configuration not stated) reads -17.9% (inactive); that for `COC(=O)/C=C\C(=O)Nc1cccc([N+](=O)[O-])c1`, 51.5% (active).
The figure for `O=C1C2C(C(=O)N1/N=C/c1ccc([N+](=O)[O-])o1)C1C=CC2C12CC2` (configuration not stated) is 34.8% (inactive).
For `CC(C)(CN1CCN(Cc2ccccc2)CC1)NS(=O)(=O)c1ccc(Cl)cc1`, the inhibition is 42.2% (inactive).
The result for `Cc1ccc(OCCCCN(C)Cc2ccccc2)c(Br)c1` reads 61.5% (active); that for `CNC(=S)N/N=C/c1cc(Br)cc(Br)c1O`, 75.7% (active); that for `CC1CN(C(=O)Nc2ccc3c(c2)OCO3)CC(C)O1` (configuration not stated), 30.4% (inactive).
Take `CC1CCN(CCOc2cccc(Br)c2)CC1`: the inhibition is 36% (inactive).
The figure for `Cc1c(C(=O)NCC2COc3ccccc3O2)oc2ccc(S(=O)(=O)N3CC(C)CC(C)C3)cc12` (configuration not stated) is 21.3% (inactive); for `CCN(CC)S(=O)(=O)c1ccc(NS(=O)(=O)c2cccs2)cc1` it is 16.4% (inactive).
The figure for `CSc1ccc2c(c1)N(CCC1CCCCN1C)c1ccccc1S2` (configuration not stated) is 71.1% (active).
The figure for `Cc1cccc(C)c1C(OCCN(C)C)C1CCCCC1` (configuration not stated) is 37% (inactive).
Consider `COc1ccc(C(=O)C2CCCN(C(=O)Cn3nc(C)cc3C)C2)cc1F` (configuration not stated), for which the inhibition was 36.5% (inactive).
Consider `CC(=O)/C=C/n1c(=S)oc2ccccc21`, for which the inhibition is 6.85% (inactive).
The result for `CCOC(=O)C(=O)NNc1ccc(Cl)cc1` reads 40.9% (inactive); that for `CCc1cccc2c(C(=O)COC(=O)c3ccc([N+](=O)[O-])s3)c[nH]c12`, 91.5% (active).
The result for `CNC(=O)c1nnsc1S(=O)(=O)c1ccc(Cl)cc1` reads 86.2% (active); that for `CC(=O)C1=C(O)C(=O)N(CCC(=O)O)C1c1ccc(Cl)cc1Cl` (configuration not stated), 24.1% (inactive); that for `Cc1ccc2cc3cc(C(=O)NCCCN4CCc5ccccc5C4)oc3nc2c1`, 30.9% (inactive).
Turning to `C=C(C(=O)c1ccccc1)C(C)C(=C)C(=O)c1ccccc1`, the inhibition was 59.5% (active).
On to `Cc1ccc(C(C)C)cc1OCCN1CCCC1`, for which the inhibition is 40.4% (inactive).
With `Cc1cccc(Cn2c(C(C)(C)C)cc3cccnc32)c1`, the inhibition is 26% (inactive).
In the case of `Cc1[nH][nH]c(=O)c1C(c1ccc(-c2ccc(Cl)c(Cl)c2)o1)c1c(C)[nH][nH]c1=O`, the inhibition was 24.6% (inactive).
The result for `CCCCCCC1CCC(C(=O)Nn2c(C)nc3ccccc3c2=O)CC1` (configuration not stated) reads 44.8% (inactive).
The figure for `CN(C)C(C)(C)C#CCC(c1ccccc1)c1ccccc1` is 61.6% (active).
Regarding `Cc1ccc(NC(=O)Cn2cccc2)c(C)c1`, the inhibition is 27.8% (inactive).
The result for `COc1ccccc1N1CCN(CCCCOc2cccc3ccccc23)CC1` reads 62.8% (active).
Turning to `CC12CCC(C(=O)O)(C/C1=N\O)C2(C)C` (configuration not stated), the inhibition was 15% (inactive).
The figure for `CCCCCOc1ccc(Br)cc1/C(C)=N/NC1=NCCN1` is 51.2% (active); for `COc1cc(Cc2cnc(N)nc2N)cc(OC)c1OC` it is 24.9% (inactive).
The figure for `O=C(NC1=NCCS1)c1ccc(Cl)s1` is 42.9% (inactive); for `Cc1cccc(C)c1OCCNC(=O)CCC(=O)c1ccccc1` it is 33.9% (inactive); for `CC1(C)CCSC(/C=C/c2ccccc2)=N1` it is 84% (active).
The result for `COc1cccc(NC(=O)Cn2cnc3sc(C)c(S(=O)(=O)N4CCCCC4)c3c2=O)c1` reads 20.9% (inactive); that for `COc1cccc(NC2=C(Cl)C(=O)OC2OC(=O)c2ccco2)c1` (configuration not stated), 29.2% (inactive).
As to `Cc1ccc(NCC(=O)Nc2c(C)n(C)n(-c3ccccc3)c2=O)cc1S(=O)(=O)N(C)C`, the inhibition is 15.9% (inactive).
The figure for `CCOC(=O)C1=Nc2ccccc2C1=[N+]=[N-]` is 37.8% (inactive).
Turning to `CCCCC(C(=O)NC1CCCC1)N(Cc1ccco1)C(=O)Cn1nnc(-c2ccc(F)cc2)n1` (configuration not stated), the inhibition is 27.3% (inactive).
On to `COC(=O)c1sccc1N/N=C(\C)c1ccc(F)c(Cl)c1`, for which the inhibition was 22.3% (inactive).
In the case of `O=C(CCl)NC(=O)NC12CC3CC(CC(C3)C1)C2`, the inhibition is 32.7% (inactive).
The result for `Oc1c(I)cc(Cl)c2cccnc12` reads 56.2% (active); that for `Clc1ccc(N2CCN(c3cnc4ccccc4n3)CC2)cc1`, 37.4% (inactive).
The figure for `Cc1nc([N+](=O)[O-])c(Br)n1CC(=O)c1ccc(Cl)cc1` is 37.6% (inactive); for `COC(=O)c1c(NC(=O)C2CCCO2)sc2c1CCC2` (configuration not stated) it is 39.9% (inactive); for `Nc1c2c(nc3sc4c(c13)CCCC4)CCCCCC2` it is 32.1% (inactive).
In the case of `O=C(/C=C/Sc1ccccc1)c1ccc(Cl)cc1`, the inhibition is 38.4% (inactive).
The result for `CC(OC(=O)CC(NC(=O)c1ccccc1Cl)c1ccccc1)C(=O)Nc1cccc(Cl)c1Cl` (configuration not stated) reads 29.8% (inactive).
Take `CC1CCCC(NC(=O)C2CCN(S(=O)(=O)N3CCCCC3)CC2)C1C` (configuration not stated): the inhibition is 26.3% (inactive).
Consider `c1ccc2cc(CSCc3nc4ccccc4[nH]3)ccc2c1`, for which the inhibition is 42.5% (inactive).
`CCOc1ccc(C2N(c3ccc(F)cc3)C(=O)C3CCCN32)cc1` (configuration not stated): the inhibition was 16.4% (inactive).
The result for `CCN(CC)c1ccc(/C=C2/SC(=O)N(C(C)C)C2=O)o1` reads 65.5% (active).
The result for `O=C1CCCc2ccccc2N1Cc1ccc(Cl)cc1Cl` reads 28.2% (inactive); that for `CCOC(=O)c1ccccc1NC(=O)COc1cc(=O)n(CC)c2ccccc12`, 8% (inactive); that for `O=C(Cn1cccc(C(F)(F)F)c1=O)c1ccc(Cl)cc1`, 22% (inactive).
The figure for `O=C(Nc1ccc2oc(-c3ccccc3)nc2c1)c1ccco1` is 86.7% (active); for `Nc1ccc(Oc2cccc(Oc3ccc(N)cc3)c2)cc1` it is 50.5% (active).
As for `CCOc1cc(CNCc2ccncc2)cc(Br)c1OCc1ccc(F)cc1`, the inhibition was 69.7% (active).
Regarding `CC1CCN(c2nc(NCc3ccco3)nc(N)c2[N+](=O)[O-])CC1`, the inhibition was 67.3% (active).
Turning to `Clc1ccc2c(N/N=C/c3cccc(Br)c3)ccnc2c1`, the inhibition is 42.9% (inactive).
For the compound `COC(=O)N/N=C(\C)c1ccc2ccccc2c1OC(F)F`, the inhibition is 55.9% (active).
The result for `CCCc1nc2ccc(NC(=O)c3ccco3)cc2c(=O)n1Cc1ccccc1Cl` reads 27% (inactive); that for `CC(C)c1nc2sc3c(=O)[nH]c(=S)[nH]c3c2c2c1CCC2`, 30.2% (inactive).
The figure for `O=C(CN1CCCCC1)Nc1nc(-c2ccc(F)c(F)c2)cs1` is 43.3% (inactive); for `CCOC(=O)c1c(/N=C/c2cc(OC)cc([N+](=O)[O-])c2O)sc(C)c1C` it is 44.5% (inactive).
The figure for `CCn1c(COc2ccccc2C)nnc1SCC(=O)N1CCN(c2ccccc2)CC1` is 20.6% (inactive).
Consider `CSc1cc(N2CCOCC2)nc(-c2ccccc2Cl)n1`, for which the inhibition is 72% (active).
In the case of `NS(=O)(=O)c1ccc(NC(=O)COC(=O)c2cn(-c3ccccc3)nc2-c2ccc(F)cc2)cc1`, the inhibition was 18.7% (inactive).
The figure for `CC(=O)Nc1sc2c(c1-c1nc3ccccc3s1)CCN(C(C)C)C2` is 92.9% (active).
In the case of `CC(C)NC(=O)/C(C#N)=C/c1cccc(NC(=O)c2ccccc2Cl)c1`, the inhibition was 41.1% (inactive).
The figure for `O=c1cc(CSc2ccc(Cl)cc2)[nH]c2[nH]n(-c3ccccc3)c(=O)c12` is 29.9% (inactive); for `CCOc1ccccc1C(=O)OCC(=O)Nc1ccc(N2CCCCC2)cc1` it is 36.1% (inactive); for `O=S(=O)(/C=C/c1ccccc1)NC1CCCCCCC1` it is 61.6% (active).
